Reference: article PMC4552634, “A New Set of Chemical Starting Points with Plasmodium falciparum Transmission-Blocking Potential for Antimalarial Drug Discovery” (PLoS ONE, 2015)
About 3,200 (25%) of roughly 13,000 compounds showed an effect of 50% or more. Some of the results follow.

These compounds were tested on P. falciparum stage V gametocytes. Details: 48 h, 5 µM; inhibitor.
Set-up: BacTiter-Glo ATP luminescence viability of purified stage V gametocytes in 384-well plates, per cent inhibition versus DMSO

| Compound | % Inhibition [%] |
| --- | --- |
| COc1ccc2c(=O)c(-c3ccc(OC(F)(F)F)cc3)c(C)[nH]c2c1 [TCMDC-138811] | 45.07 |
| O=C(Nc1ccc(OC2CCN(Cc3ccccc3)CC2)c(Cl)c1)c1ccc(F)cc1 [TCMDC-133967] | 19.46 |
| Oc1cccc(-c2nc(-c3ccccc3)c(-c3ccc4oc5ccc(-c6[nH]c(-c7cccc(O)c7)nc6-c6ccccc6)cc5c4c3)[nH]2)c1 [TCMDC-124223] | 14.59 |
| CCn1cc(-c2nc(-c3cc(OC)cc(OC)c3)no2)c(=O)c2ccccc21 [TCMDC-125155] | 51.09 |
| O=C(Nc1ccc2c(c1)CCC2)N[C@H]1CCN(CCCCCNC(=O)C2CC2c2ccc(Cl)c(Cl)c2)C1 (some centres unmarked) [TCMDC-136264] | 5.581 |
| O=C(/C=C/c1ccc(Cl)c(Cl)c1)NC1CCC(CN2CCC(c3cc4ccccc4[nH]3)CC2)CC1 (centres unmarked) [TCMDC-140236] | 9.147 |
| Cc1[nH]c(C)c(-c2ccc(-c3ccc(F)cc3)nc2)c(=O)c1Br [TCMDC-135925] | 64.89 |
| CCOc1cc2c(cc1OCC)C(c1ccc(O)c(Cl)c1)NCC2 (centres unmarked) [TCMDC-125439] | 10.77 |
| CC(C)N(CCOc1ccc2c(c1)N(C(=O)Nc1ccc(Cl)c(Cl)c1)CC2)C(C)C [TCMDC-140254] | 8.096 |
| O=C(/C=C/c1ccc(Cl)c(Cl)c1)NC1CCN(CCCNC(=O)c2cccc(Cl)c2)CC1 [TCMDC-133356] | 10.9 |
| O=C(O)C(F)(F)F.c1cncc(CCNCc2cccc(-c3ccc(-c4nc5ccccc5[nH]4)s3)c2)c1 [TCMDC-132877] | -12.84 |
| CCn1cc(-c2cc(C(=O)Nc3ccc(OC)cc3C)c3ccccc3n2)c(C)n1 [TCMDC-124457] | 71.47 |
| COc1ccc(NC(=O)Nc2cccc(-c3ccncc3)c2)cc1N1CCN(C)CC1 [TCMDC-139111] | 12.5 |
| NCCNc1ccc([N+](=O)[O-])cc1C(=O)Nc1cccc(C(F)(F)F)c1 [TCMDC-123677] | 3.903 |
| CC[C@H](NC(=O)c1c(CN2CCC(N3CCCCC3)CC2)c(-c2ccccc2)nc2cc(O)ccc12)c1ccccc1 [TCMDC-140381] | 13.93 |
| CCOc1ccc2nc(C)cc(NN=Cc3cccc([N+](=O)[O-])c3)c2c1 [TCMDC-142049] | 64.63 |
| CCCN(CCC)CCCN(CCCN(CCC)CCC)c1cc(C)nc(Nc2ccc(Cl)cc2)n1 [TCMDC-137773] | 63.95 |
| CC(C)n1c(C2CCN(CC3CCN(C(=O)/C=C/c4ccc(Cl)c(Cl)c4)CC3)CC2)nc2ccccc21 [TCMDC-140212] | -15.48 |
| Cc1ccc(O)c(C(=O)c2cc(C(=O)Nc3ccccc3C)c(=O)n(-c3ccccc3C)c2)c1 [TCMDC-123627] | 58.98 |
| CCN(CC)CCCCCNc1c2ccc(Cl)cc2nc2ccc(OC)cc12 [TCMDC-137514] | 94.78 |
| Cc1ccc(-c2nc(N3CCN(C(=O)c4ccco4)CC3)c3ccccc3n2)cc1 [TCMDC-124779] | -11.86 |
| CCCNCc1ccc(-c2ccc(CN(Cc3cccs3)C(=O)C3CCN(C)CC3)cc2)nc1 [TCMDC-141526] | 99.19 |
| CNC(=O)c1ccccc1Nc1nc(Nc2ccc(CCN3CCN(C)CC3)cc2)ncc1Cl [TCMDC-133800] | 8.334 |
| Cc1cc(N(C)C)nc(Nc2ccc(NC(=O)c3c(F)cccc3Cl)cc2)n1 [TCMDC-124976] | 3.565 |
| CCCCCN1CCCCC(NS(=O)(=O)c2ccc(C(=O)Nc3ccc(C(F)(F)F)cc3)cc2)C1 (centres unmarked) [TCMDC-133681] | -39.58 |

| Compound | % Inhibition [%] |
| --- | --- |
| COc1cccc(C(C)(C)NC[C@@H](O)[C@H](Cc2ccccc2)NC(=O)c2cc(C3CCCC3)cc(N3CCCCS3(=O)=O)c2F)c1 [TCMDC-135510] | 45.23 |
| CCCCCCCCOc1ccc(N2C(N)=NC(N)=NC2(C)C)cc1 [TCMDC-137707] | -8.138 |
| COc1ccc(-c2ccc(NC(=O)c3ccc(C#N)cc3)cc2)cc1CN(C)CCO [TCMDC-132521] | 28.66 |
| O=C(CC(c1ccccc1)c1ccccc1O)N1CCOCC1 (centres unmarked) [TCMDC-125747] | -30.1 |
| Cc1cccc2nc(-c3ccc(-c4ccc(CN5CCCC(O)C5)cc4)cc3)[nH]c12.O=C(O)C(F)(F)F (stereo not drawn) [TCMDC-133826] | 35.59 |
| COC(=O)[C@@H](NC(=O)[C@@H](Nc1ccc(C#N)c2ccccc12)C(C)(C)C)c1ccc(O)cc1 [TCMDC-136607] | 78.97 |
| O=C1OC2(CN1CC1CCN(Cc3ccc(-n4ccnc4)cc3)C1)c1ccccc1-c1ccccc12 (centres unmarked) [TCMDC-136314] | 22.25 |
| O=C(Cn1cc(C(F)(F)F)cc(Cl)c1=O)N1CCN(S(=O)(=O)c2ccc(Cl)cc2)CC1 [TCMDC-123617] | 70.99 |
| CN1CC=C(c2c[nH]c3ccc(Oc4ccccc4)cc23)CC1 [TCMDC-138966] | 12.83 |
| Cc1nc2ccc(NC(=O)Nc3ccnc4ccc(C(F)(F)F)cc34)cc2o1 [TCMDC-139534] | -18.3 |
| CC12CCC(C(=O)N(CC(O)Cn3c4ccc(Cl)cc4c4cc(Cl)ccc43)C1=O)C2(C)C (centres unmarked) [TCMDC-125719] | 82.98 |
| C[C@@]12C[C@@H](Nc3nc(NCCc4ccc(O)cc4)nc(N4CCNCC4)n3)C[C@@H](C1)c1cccc(Cl)c1O2 [TCMDC-134047] | -6.304 |
| O=C(/C=C/c1ccc(Cl)c(Cl)c1)NCCCCCN1CCC(NC(=O)Nc2ccc(Br)cc2)CC1 [TCMDC-135728] | 5.216 |
| O=C(/C=C/c1ccc(Cl)c(Cl)c1)NC1CCC(CN2CCC(c3nc4ccc(O)cc4[nH]3)CC2)CC1 (centres unmarked) [TCMDC-140227] | 3.463 |
| O=C(Nc1ccc(C(=O)Oc2ccc3ccccc3c2)cc1)N[C@@H](Cc1ccc(O)cc1)C(=O)NC1CCN(Cc2ccc(O)cc2)C1 (some centres unmarked) [TCMDC-135358] | -34.98 |
| O=C(/C=C/c1ccc(Cl)c(Cl)c1)NCCCCCN1CCCN(C(=S)Nc2ccc(Cl)c(Cl)c2)CC1 [TCMDC-135896] | -3.43 |
| C=CCOC(=O)N1CCC(CNCc2ccc(-c3ccc(-c4nc5ccccc5[nH]4)s3)cc2)C1.O=C(O)C(F)(F)F (centres unmarked) [TCMDC-133037] | -14.35 |
| N#Cc1ccc(CCNc2nccc(-c3cccc(CN4CCNCC4)c3)n2)cc1 [TCMDC-134845] | 38.8 |
| CC1(C)N=C(N)N=C(N)N1c1ccc(Br)cc1 [TCMDC-123959] | 18.18 |
| CC(C)C1C(O)=C(c2ccc3ccccc3c2)C(=O)N1CC1CCCCC1 (stereo not drawn) [TCMDC-141719] | 18.57 |
| CC(C)(C)OC(=O)n1cc(C2CCN(CCCC34CCCc5cccc(c53)NC4=O)CC2)c2ccncc21 (stereo not drawn) [TCMDC-140392] | 2.693 |
| CC(C)Cn1c(N)cc(=O)n(C)c1=O [TCMDC-123470] | 3.426 |
| CCc1ccc(CN2CCC(CNC(=O)c3cc(-c4cccc(C(F)(F)F)c4)cs3)C2)cc1 (stereo not drawn) [TCMDC-134430] | 102.1 |
| CCOc1cccc(C(=O)Nc2cccc(CN3CCCN(Cc4ccc(O)cc4)CC3)c2)c1 [TCMDC-141862] | 17.88 |
| CC(C)[C@H](NCC(=O)c1ccccc1)C(=O)O [TCMDC-131333] | 52.78 |

| Compound | % Inhibition [%] |
| --- | --- |
| CCC(C)NS(=O)(=O)c1ccc2nc(Nc3ccc(C)cc3)n(C3CCCCC3)c2c1 (stereo not drawn) [TCMDC-136232] | -89.75 |
| O=C(/C=C/c1ccc(Cl)c(Cl)c1)NCCCCCN1CCC(NC(=O)Nc2ccc(Cl)cc2Cl)CC1 [TCMDC-135729] | -21.32 |
| CNC(=O)c1cnc(Nc2ccc3[nH]c(=O)[nH]c3c2)nc1Nc1cccc(OC(C)C)c1 [TCMDC-141390] | -16.36 |
| CCCc1ccc(NC(=O)c2cccc(CN3CCCN(Cc4cccc(O)c4)CC3)c2)cc1 [TCMDC-135978] | 12.81 |
| NC(N)=Nc1cccc(NC(=O)Nc2cccc(N=C(N)N)c2)c1 [TCMDC-137209] | -4.06 |
| CC1(C)N=C(N)N=C(N)N1OCCCOc1cccc2ccccc12 [TCMDC-131626] | 30.73 |
| COc1ccc(NC2=C(c3ccccc3)C(=O)c3ccccc32)cn1 [TCMDC-125501] | 36.53 |
| CCc1ccc(-n2c(NC(=O)c3ccccc3)nc3ccc(S(=O)(=O)NC(C)C(C)C)cc32)cc1 (centres unmarked) [TCMDC-136236] | 39.19 |
| NCCNC(=O)c1ccc(-c2cnc3[nH]cc(-c4ccc(C(N)=O)cc4)c3c2)cc1 [TCMDC-132359] | 74.46 |
| Oc1ccc(-c2ccccc2)cc1CN1CCCCCC1 [TCMDC-124203] | 12.06 |
| CCOc1cc(C(=O)Nc2ccccc2N2CCN(S(C)(=O)=O)CC2)cc(OCC)c1OCC [TCMDC-124994] | 1.091 |
| Cc1ccccc1C1CCN(C2CCC(NC(=O)C3=Cc4ccccc4OC3)CC2)CC1 (stereo not drawn) [TCMDC-133553] | -49.51 |
| O=[N+]([O-])c1cccc(CNCC2CCN(CCc3ccccc3)CC2)c1 [TCMDC-141210] | 2.081 |
| CCOc1cc(C(=O)NCc2cc(Cl)cc(Cl)c2)ccc1-c1nc2ccc(Cl)cc2[nH]1 [TCMDC-140904] | -8.665 |
| COc1cccc(OC)c1CN1CCC(N(C)CCCCCCCCN2CCC(OC(=O)Nc3ccccc3-c3ccccc3)CC2)CC1 [TCMDC-134684] | 106.8 |
| Cc1ccc2nc(C)cc(N/N=C/c3cccc([N+](=O)[O-])c3)c2c1 [TCMDC-142069] | 66.26 |
| CN1CCN(c2ccnc3ccc(NC(=O)Cc4ccc(-c5ccncc5)c5ccccc45)cc23)CC1 [TCMDC-139256] | 19.54 |
| Cc1cc(-c2ccc(CNC3Cc4ccccc4C3)cc2)ccc1S(=O)(=O)NCCN1CCCC1 [TCMDC-132243] | 88.03 |
| N#Cc1ccc(C=CC(=O)NC2CCC(CCN3CCc4ccc(-c5cnccn5)cc4CC3)CC2)cc1 (centres unmarked) [TCMDC-140327] | -34.09 |
| CCc1nc2c(cnn2CC)c(NC2CCOCC2)c1CNC(=O)N1CCOCC1 [TCMDC-136620] | 94.41 |
| Cc1ccc(C2CCN(CCCCNC(=O)c3ccc(NC(=O)c4ccc(Cl)cc4)cc3)CC2)c(OCC(F)(F)F)c1 [TCMDC-138572] | -14.71 |
| O=S(=O)(c1ccc2cc[nH]c2c1)N1CCC[C@@H]1CCN1CCC(c2c[nH]c3cnccc23)CC1 [TCMDC-141158] | 68.56 |
| CS(=O)(=O)Cc1ccc(Nc2nccc(-c3c(-c4cccc(NC(=O)c5c(F)cccc5F)c4)nn4ncccc34)n2)cc1 [TCMDC-135681] | 52.9 |
| Cc1ccc2nc(C)cc(Nc3ccccc3O)c2c1 [TCMDC-123660] | -31.17 |
